# Compound activity: PubChem BioAssay, National Center for Advancing Translational Sciences (NCATS)
# Only some compounds are listed: those with a hit (about 17% of all), similar ones and a draw of the others.
# TDP1 block: blocks human tyrosyl-DNA phosphodiesterase 1 | Q9NUW8 | recombinant TDP1, AlphaScreen DNA substrate cleavage | Potency, µM (doses to about 130 µM), without a hit: at the highest dose activity change, negative = inhibition, hits mostly inhibitors | 350,000 compounds, 0.28% hits | AID 485290; further: on the % scale 0 is the no-effect control and ±100 the full control effect; nearly all actives have a fitted effect of over 40% in size
# Target sequence (Q9NUW8 whole entry, looked up): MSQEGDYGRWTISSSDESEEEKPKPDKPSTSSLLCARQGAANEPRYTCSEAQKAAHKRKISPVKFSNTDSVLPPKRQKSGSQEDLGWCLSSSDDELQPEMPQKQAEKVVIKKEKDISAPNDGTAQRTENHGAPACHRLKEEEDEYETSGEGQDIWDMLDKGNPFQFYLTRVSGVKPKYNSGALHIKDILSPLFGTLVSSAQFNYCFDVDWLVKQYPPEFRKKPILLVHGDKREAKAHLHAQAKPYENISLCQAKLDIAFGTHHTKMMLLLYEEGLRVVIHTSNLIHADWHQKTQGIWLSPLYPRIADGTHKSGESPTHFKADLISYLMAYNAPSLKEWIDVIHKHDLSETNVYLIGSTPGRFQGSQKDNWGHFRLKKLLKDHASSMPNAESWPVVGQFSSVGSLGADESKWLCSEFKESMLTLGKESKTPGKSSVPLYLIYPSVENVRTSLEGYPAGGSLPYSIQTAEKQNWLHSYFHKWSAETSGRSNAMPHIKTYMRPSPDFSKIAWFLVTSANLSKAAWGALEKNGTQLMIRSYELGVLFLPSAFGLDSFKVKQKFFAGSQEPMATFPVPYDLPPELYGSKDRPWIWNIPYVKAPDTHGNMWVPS
#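 Recombinant human Tdp1 (E. coli-expressed, 1 nM final) preincubated with compounds 15 min at room temperature, then 5'-biotin/3'-phosphotyrosine-FITC DNA substrate (15 nM final) added for 5 min. AlphaScreen beads (10 ug/ml final) added 10 min; cleavage lowers signal.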
# TDP1 cell CPT: DT40-hTDP1 cell growth loss with CPT; chicken DT40 Tdp1-/-;hTDP1 cells + 20 nM CPT, ATP luminescence, 48 h; Potency, µM (highest dose often 46.2 µM), without a hit: at the highest dose activity change, negative = growth inhibition, most hits filed as inhibitors; 420,000 compounds, 12% hits; further: on the % scale 0 is the no-effect control and ±100 the full control effect; nearly all actives have a fitted effect of over 55% in size
#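 Cell growth measured by CellTiter-Glo luminescence after a minimum 48 h, 37 C compound exposure with 20 nM CPT in Tdp1-knockout DT40 cells stably expressing hTDP1, seeded 400/well; qHTS titration format.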
# ClpP mod: qHTS Assay for Activators of ClpP; ATP-dependent Clp protease proteolytic subunit (Bacillus subtilis (strain 168)), P80244; purified B. subtilis ClpP, FRET peptide cleavage, 20 min; Potency, µM (doses to about 57.5 µM), inactives show at the top dose activity change, negative = active; 340,000 compounds, 1.9% hits; AID 651965, 2013; active means well fitted falling curve with a large enough effect; inconclusive means small, poorly fitted or top-dose-only effect; inactive means no such curve, though single readings can be large or run the other way; further: the source files actives as falling curves though it sought activators and does not explain the sign; nearly all actives have a fitted effect of over 65% in size
#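 ClpP 10 microg/mL final, pH 8 Tris/KCl buffer with BSA, glycerol, Tween-20; compound pinned in; FRET-FV substrate; RT 20 min; Ex320/Em430; ΔFRET vs ADEP 5.8 microM, DMSO, no enzyme.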
# TDP1 cell noCPT: qHTS for Inhibitors of human tyrosyl-DNA phosphodiesterase 1 (TDP1): qHTS in cells in absence of CPT | 420,000 compounds, 15% hits | AID 686978, 2013 | DT40 Tdp1-/- hTDP1 cells, no CPT, ATP luminescence, 48 h | Potency, µM (top dose mostly 46.2 µM), inactives show top-dose activity change, negative = growth inhibition, actives largely listed as inhibitors; further: on the % scale 0 is the no-effect control and ±100 the full control effect; nearly all actives have a fitted effect of over 55% in size
#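 Stably hTDP1-transfected Tdp1-null chicken DT40 cells were treated with library compounds minus camptothecin and grown for at least 48 hr at 37 °C, after which cellular ATP was quantified by luminescence.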
# Active calls of the source: *; ? = inconclusive; · = not tested or not shown; [ ] = remark or other dose. Unless noted, the call rests on the fitted dose curve; in most records, active means well fitted curve in the direction sought with a large enough effect; inconclusive means small, poorly fitted or top-dose-only effect, or another doubt; inactive means no such curve, though single readings can be large; an effect the other way counts as inactive or inconclusive. Potency means the concentration at half of the fitted maximal effect.
SMILES,TDP1 block,TDP1 cell CPT,ClpP mod,TDP1 cell noCPT
O=C(NC(=S)Nc1ccccc1[N+](=O)[O-])c1cncc(Br)c1,·,-1.6%,2.2%,-24.8%
CCCCC1=CC2=CC(=O)C(C)(OC(=O)CC)C(=O)C2=CN1CCc1c[nH]c2ccccc12 (stereo not drawn),7.7%[21 µM],?,-5.9%,16.4µM*
COc1cccc(Cn2c(N)c(C#N)c3nc4ccccc4nc32)c1OC,-2.1%,-16.9%,12.6µM*,?
Cc1ccn2cc(C(=O)Nc3cccc(C(=O)NC4CC4)c3)nc2c1,-14.5%,?,·,16.4µM*
COC(=O)c1cccc(NC(=O)CC2C(=O)NCCN2C(=O)c2ccc(F)cc2F)c1 (stereo not drawn),1.2%,10.1%,·,10.1%
Cc1ccc(Nc2nc(N)nc(CN3CCN(Cc4ccc5c(c4)OCO5)CC3)n2)cc1Cl,7.7%,?,-2.1%,?
C/C=C(/C)C(=O)O[C@@H]1[C@H](OC(C)=O)c2c(ccc3ccc(=O)oc23)OC1(C)C,-3.9%,?,4.5%,16.4µM*
CCC(=O)N(CCC(Cc1ccccc1)c1ccco1)Cc1ccco1 (stereo not drawn),-5.1%,18.4µM*,·,14.6µM*
Cc1nc(-c2ccc(F)cc2)sc1CCNC(=O)c1ccc(OC(C)C)cc1,6.5%,?,4.3%,?
O=S(=O)(c1ccccc1F)N1CCC(Oc2ccc(-n3cnnn3)cc2)CC1,3.6%,?,-2.7%,23.1µM*
Cc1cccc(-c2noc(CN(C(=O)COc3ccc(Br)cc3C)C(C)C)n2)c1,2.3%,?,-5.0%,?
COC(=O)c1cccc(NC(=S)Nc2ccccc2Cl)c1,·,0.2%,-1.0%,-1.3%
COc1ccc(-c2[nH]ncc2/C=N/NC(=O)c2ccncc2)c(OC)c1,0.5%,5.9%,-0.8%,-2.1%
CCOC(=O)c1c(C)c(-c2ccccc2)n(CC(=O)Nc2cccc(C)c2C)c1C,0.0%,13µM*,-0.7%,14.6µM*
COc1ccc(-c2cnc3c(NC=O)cc(-c4ccc(F)cc4)cn23)cc1OC,·,0.0058µM*,?,0.013µM*
CCOC(=O)c1cc2c(=O)n3ccccc3nc2n(C(C)C)c1=NC(=O)c1c(-c2ccccc2Cl)noc1C,-3.5%,?,·,?
O=C(NCC1CCCCC1)c1cc2ccccc2cc1O,-4.2%,20.6µM*,-4.5%,?
O=C(N/N=C/C(Br)=C/c1ccccc1)c1n[nH]c2c1CCC2,3.9%,2.59µM*,-0.4%,4.11µM*
COc1cc(OC)cc(-c2nc3nc(C)c(CCC(=O)Nc4cc(F)ccc4F)c(C)n3n2)c1,5.8%,?,-15.7%,8.2µM*
CCCCC1=CC2=CC(=O)C(C)(OC(=O)CC)C(=O)C2=CN1c1ccccc1 (stereo not drawn),-4.4%[21 µM],?,-0.3%,16.4µM*
CCC(=O)NCCNc1nc2cc(C)c(C)cc2cc1C#N,1.0%,3.2%,12.6µM*,-13.5%
CSc1nc(-c2ccccc2)nn1C(=O)c1ccccc1,1.1%,?,-0.5%,23.1µM*
C=C1CCN(C(Cc2ccccc2)C(=O)NCc2ccc(Cl)c(Cl)c2)S(=O)(=O)c2ccccc21 (stereo not drawn),-0.3%,·,·,·
CCOc1ccccc1NC(=O)CN1C(=O)CC(c2ccc(OC)c(OC)c2)Sc2ccccc21 (stereo not drawn),2.9%,·,-4.4%,·
CC(C)(O)c1[nH]c2ccc(C(F)(F)F)cc2c1C(C)(C)O,·,-18.5%,-11.5%,?
SMILES,TDP1 block,TDP1 cell CPT,ClpP mod,TDP1 cell noCPT
CCCCn1c(N)c(N(CC(C)C)C(=O)CSc2ccccc2C)c(=O)[nH]c1=O,-2.9%,-0.7%,-26.5%,-3.3%
Cc1ccc(CN(C(=O)COc2ccc(Cl)c(C)c2)c2ccccn2)o1,-1.6%,?,-1.5%,14.6µM*
CCOC(=O)C1=CCN(S(C)(=O)=O)C1c1ccc(C)cc1 (stereo not drawn),·,-5.3%,1.8%,-13.6%
CC(C)NC(=O)Nc1ccc(Br)cc1Cl,·,12.5%,·,-18.5%
CCOC(=O)c1cc2c(ccc3ccccc32)oc1=O,-2.6%,12.2%,4.6%,0.8%
C[C@@H]1CN([C@@H](C)CO)C(=O)c2cc(C#CC3CCCCC3)cnc2O[C@@H]1CN(C)S(=O)(=O)c1ccc(F)cc1,·,16.4µM*,-5.6%,14.6µM*
CC(=O)c1c(C)[nH]c(C(=O)COc2ccc3ccc(=O)oc3c2)c1C,·,?,31.6µM*,?
CCN1CCN(Cc2ccc(NC(=O)c3ccc(C)c(NC(=O)C(=O)c4c[nH]c5ccccc45)c3)cc2C(F)(F)F)CC1,8.3%,2.59µM*,-6.8%,2.59µM*
O=C(c1cc(-c2ccc(O)cc2)on1)N1CCN(c2ccc(F)cc2)CC1,·,20.6µM*,-0.8%,?
O=C(N=Nc1c(O)n(Cc2ccccc2)c2ccccc12)c1ccc(O)cc1,10.3%,?,1.4%,23.1µM*
Cc1cccc(OCc2nnc(SCC(=O)NC3CCCCC3)n2C)c1,-7.9%,13.2%,·,-4.5%
CCCC(=O)c1ccc(N2CCN(C(=O)c3ccccc3)CC2)c(F)c1,1.0%,?,-1.0%,?
CCCSC(=S)c1c(C)[nH]n(-c2ccccc2)c1=O,7.7%,20.6µM*,·,16.4µM*
N#Cc1ccc(/C=N/NC(=S)Nc2ccc(S(=O)(=O)N3CCOCC3)cc2)cc1,·,?,·,20.6µM*
CSc1ccc(CCNC(=O)CCn2c(=O)c3cccn3c3ccc(F)cc32)cc1,-1.3%,?,?,?
COc1ccc(CC(=O)NCCc2csc(-c3ccc(Cl)cc3)n2)cc1,-1.9%,18.4µM*,-14.1%,16.4µM*
CCOC(=O)c1nc(C)c(C(C)=O)s1,1.2%,-8.1%,2.7%,0.6%
COc1ccc2c(c1)OC[C@H]1[C@H]2N2C(=O)c3ccccc3NC(=O)[C@@]2(C)[C@H]1c1ccccc1,1.9%,?,-8.5%,?
CC1(C(=O)Nc2ccc3c(c2)OCO3)CCN1C(=O)Cc1ccc(-c2ccccc2)cc1 (stereo not drawn),·,7.31µM*,-0.8%,4.61µM*
Cc1ccc(C)c(NC(=O)c2ccc(CN3CC(=O)N4CCCCC4C3=O)cc2)c1 (stereo not drawn),6.2%,16.4µM*,-1.2%,16.4µM*
O=C(CC1CC2CCC1C2)N1CCN(S(=O)(=O)c2ccc(F)cc2)CC1 (stereo not drawn),·,-46.8%,-1.8%,-44.1%
Nc1nc(N)nc(-c2cc(O)ccc2O)n1,-0.8%,8.2µM*,1.4%,5.8µM*
CC(C)Cc1nc2oc3c(Cl)ncnc3c2c2c1CCC2,1.9%,13µM*,31.6µM*,18.4µM*
CCOC(=O)N/N=C(\c1ccccc1)C(O)c1ccccc1 (stereo not drawn),3.0%,2.3%,0.4%,?
